26 molecules from PubChem BioAssay (NCI) can be followed below.

The panel holds about 83,000 compounds, 20% with a hit somewhere; the sample as a whole holds those more often.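 Note: values are percent growth. 100 is the growth of untreated cells, values between 100 and 0 indicate rising inhibition; between -100 and 0 indicates cell death.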 Activity calls are given as the source filed them. Rule for the calls: active = growth percent below 10; inactive = the rest.

The subject of this assay is MDA-MB-468 breast. Put plainly: NCI-60 one-dose screen, 48 h (100 = growth as untreated, 0 = no growth, -100 = all killed). As to conditions: 10 µM unless noted.
For `N=C(N)c1ccc(-c2ccc(-c3ccc(F)cc3)s2)cc1`, the growth was -90.7% (active). The figure for `Cc1ccc(C2CC(c3cccc(Nc4ccncc4)c3)=NN2c2cc(Cl)cc(Cl)c2)cc1` (stereo unspecified) is -30% (active); for `Cc1cc(-c2noc(C(F)(F)F)n2)ccc1N1CCN(c2cc(C(=O)N(C)C)no2)CC1` it is 15.2% (inactive).

Regarding `COc1nc(=O)n(C2C=CC(=O)O2)cc1F` (stereo unspecified), the growth was 11.9% (inactive). The result for `CCC(C)C1NC(=O)C(CCCCN)NC(=O)C(CCCCN)NC(=O)C(CC(C)C)NC(=O)C(CCCCN)NC(=O)C(C(C)CC)NC(=O)C(C(C)C)NC(=O)C(C(C)CC)NC(=O)C(CCCCN)NC(=O)C(CCCCN)NC(=O)C(C)NC(=O)C(CCCCN)NC(=O)C(CC(C)C)NC1=O` (stereo unspecified) reads 1.45% (active). With `Cc1n[nH]c(=O)n(/N=C\c2c[nH]c3ccccc23)c1=O`, the growth is 106% (inactive). Turning to `Fc1ccc(-c2cc3nc(C(Cl)Cl)nc(-c4ccc(F)cc4)n3n2)cc1`, the growth was -63.6% (active). On to `Cc1ccc(S(=O)(=O)N(CCc2ccc(Cl)cc2)S(=O)(=O)c2ccc(C)cc2)cc1`, for which the growth is 73.8% (inactive). As for `Clc1ccc2c(NCCNc3nc(N4CCCC4)nc4ccccc34)ccnc2c1`, the growth is -49.2% (active). The result for `C#CC[C@@H]1C[C@]2(C)[C@H]3CC[C@@H]4[C@H]5C(C(=C)C)CC[C@]5(C(=O)NCCN(CCN)CCN)CC[C@@]4(C)[C@]3(C)CC[C@H]2C(C)(C)[C@H]1OC(C)=O` (stereo partly specified) reads -25.4% (active); that for `NCCn1cc(-c2nc(-c3c[nH]c4ncccc34)cs2)c2cc(Br)ccc21`, 66% (inactive); that for `OC(COc1cccc2ccccc12)CN1CCN(c2ccccc2)CC1` (stereo unspecified), 77.6% (inactive). The figure for `COc1ccc(C(O)c2cc3c(N)c(C(=O)Nc4ccc(Br)cc4)sc3nc2C)cc1` (stereo unspecified) is -0.733% (active); for `CC12CCCCC1C(C(N)=O)C(=O)O2` (stereo unspecified) it is 122% (inactive); for `O=C(/C=C/c1ccccc1)c1ccc(Nc2nc(NCCO)nc(Nc3ccc(Cl)cc3)n2)cc1` it is 64.5% (inactive). Take `CCCCOCCOCCOCc1cc2c(cc1Br)OCO2`: the growth is 102% (inactive). As for `C#CCN=C[C@]12CC[C@@H](C(=C)C)[C@@H]1[C@H]1CC[C@@H]3[C@@]4(C)CCC(=O)C(C)(C)[C@@H]4CC[C@@]3(C)[C@]1(C)CC2`, the growth is 40.3% (inactive). Take `O=C(CSc1nc2sc3c(c2c(=O)n1-c1ccc(Cl)cc1)CCCC3)NNC(=O)Nc1cccc(C(F)(F)F)c1`: the growth is 8.29% (active). The result for `COC(=O)[C@]12CC[C@@H](C)[C@H](C)[C@@H]1C1=CC[C@@H]3[C@@]4(C)C[C@@H](OC(=O)/C=C/c5ccccc5)[C@H](O)[C@@](C)(CO)[C@@H]4[C@H](O)C[C@@]3(C)[C@]1(C)CC2` reads -19.2% (active). The figure for `CC(C)c1ccc(S(=O)(=O)NC(=O)NC2CCCC2)cc1` is 96.2% (inactive).

For `CCCCC(=O)OCC1OC(n2cnc3c(=S)nc[nH]c32)C(OC(=O)CCCC)C1OC(=O)CCCC` (stereo unspecified), the growth was 67.4% (inactive).

`COc1ccc(/C=C2\COc3ccc(O)cc3C2=O)c(OC)c1`: the growth was -1.02% (active). The result for `Oc1ccc(Cc2ccc(O)c3ncccc23)c2cccnc12` reads -16% (active); that for `Oc1ccc([S+](c2ccc(O)cc2)c2ccc(O)cc2)cc1`, 98% (inactive).

For `COC(=O)CNC(=O)[C@H](Cc1ccccc1)NCc1ccncc1`, the growth is 97.4% (inactive). On to `COc1ccc2nc3c(cc2c1)C(=O)CC(c1ccccc1)C3` (stereo unspecified), for which the growth was 68.3% (inactive).
